Data as given in PubChem BioAssay (EPA / NIEHS).
Records with an inconclusive call do not appear. The source made the active and inactive calls. Rule for the calls: active = hit-call score of the fitted dose curve at least 0.9, where 1 is the maximum; inconclusive = response in the unintended direction; inactive = score below 0.9.

Each compound was assayed on guinea pig Histamine Receptor (H2), gene 100729734 (assay: NVS_GPCR_gH2: NovaScreen (NVS) G Protein-Coupled Receptor Assay for guinea pig Histamine Receptor (H2) (AID 2283342)).
Procedure: NVS_GPCR_gH2 is a biochemical, single-readout assay that uses extracted gene-proteins from Guinea pig striatal membranes in a tissue-based cell-free assay. Measurements were taken 1 hour after chemical dosing in a 96-well plate.NVS_GPCR_gH2 is one of one assay component(s) measured or calculated from the NVS_GPCR_gH2 assay. It is designed to make measurements of radioligand binding, a form of binding reporter, as detected with scintillation counting signals by Filter-based radiodetection technology.Data from the assay component NVS_GPCR_gH2 was analyzed into 1 assay endpoint. This assay endpoint, NVS_GPCR_gH2, was analyzed in the positive analysis fitting direction relative to DMSO as the negative control and baseline of activity. Using a type of binding reporter, loss-of-signal activity can be used to understand changes in the binding as they relate to the gene Hrh2. Furthermore, this assay endpoint can be referred to as a primary readout, because the performed assay has only produced 1 assay endpoint. To generalize the intended target to other relatable targets, this assay endpoint is annotated to the gpcr intended target family, where the subfamily is rhodopsin-like receptor.
Binding assays used specific radioligands (tritiated, iodinated) with non-radioactive competitive displacement ligands in agonist or antagonist protocols (as indicated) and various reference compounds and inhibitors to titrate specific binding to receptors and transporters. Most enzyme assays (CYPs, kinases, phosphatases, proteases, HDACs) used recombinant protein and specific substrates (fluorescence mostly, some colorimetric and radioactive) and inhibitors, followed by a biochemical separation of substrate and product. All assays for the biochemical HTS were initially run in duplicate at a single concentration (10 uM for CYP450 assays and 25 uM for all others). Assay-chemical combinations meeting a pre-defined threshold (e.g., 30% inhibition and other criteria defined below) were then run in singleton concentration-response format with maximum concentration of 20 uM for CYPs and 50 uM for all others. Each assay was run with positive and negative controls, and concurrent controls on every plate. The follow-up (secondary) screen tested active chemical-pairs in concentration series, as well as a few additional assays not tested in the primary screen, some selected negative inactives, and several cases re-run in the concentration series for confirmatory purposes.

| SMILES | AC50 | outcome |
| --- | --- | --- |
| Clc1cc(Cl)c2c(c1)N=C1CCCCCN1C2 | 1.85 µM (active) | – |
| COc1cc(C(=O)NC2CCN(C)CC2)ccc1Nc1ncc2c(n1)N(C1CCCC1)CC(F)(F)C(=O)N2C | 4.77 µM (active) | – |
| CN(C)c1ccc(C(=C2C=CC(=[N+](C)C)C=C2)c2ccc(N(C)C)cc2)cc1 | 0.827 µM (active) | – |
| COc1ccc2cc(S(=O)(=O)N[C@H](CC(=O)N[C@H](Cc3ccc(CN4[C@H](C)CCC[C@@H]4C)cc3)C(=O)N(C)C(C)C)c3ccc4c(c3)OCO4)ccc2c1 | 20.5 µM (active) | – |
| CCN(CC)C(=O)c1cc(S(=O)(=O)Cc2ccccc2)c(N2CCC(c3ccccc3)CC2)cc1N(CC)CCN(C)C | 2.84 µM (active) | – |
| c1ccc(C[n+]2cccc3ccccc32)cc1 | 25 µM (active) | – |
| CN(C)C(=O)C1(N2CCCCC2)CCN(CC[C@@]2(c3ccc(Cl)c(Cl)c3)CN(C(=O)c3ccccc3)CCO2)CC1 | 1.08 µM (active) | – |
| CCCCCCCCCCCC[N+](C)(C)C | 19.6 µM (active) | – |
| CCCCCCCCN(C)CCCCCCCC | 14.5 µM (active) | – |
| CCN(Cc1cccnc1)C(=O)c1cccc(Cl)c1[C@]1(C)C(=O)N(Cc2ccc(OC)cc2OC)c2ccc(Cl)cc21 | 1.12 µM (active) | – |
| O=C1c2ccccc2C(=O)N1CCc1noc(-c2ccc(CN3CCCCCC3)s2)n1 | 8.06 µM (active) | – |
| NCc1cccc(C2CCN(C(=O)c3ccc(C#Cc4ccccc4F)o3)CC2)c1 | 12 µM (active) | – |
| Cc1cc(F)ccc1-c1cc(N2CC[C@@H](O)[C@H]2CO)ncc1N(C)C(=O)C(C)(C)c1cc(C(F)(F)F)cc(C(F)(F)F)c1 | – | inactive |
| COc1cccc([C@H](O)C2CCN(CCc3ccc(F)cc3)CC2)c1OC | 13.1 µM (active) | – |
| Cc1occc1C(=O)Nc1ccc(C(=O)N2CCC(F)(F)/C(=C\C(=O)N3CCC(N4CCCCC4)CC3)c3ccccc32)cc1 | – | inactive |
| CCOC(=O)O[C@H](C)OC(=O)c1ccc2c(c1)cc(C(=O)NC1CCN(C(C)C)CC1)n2Cc1cc(-c2ccc(Cl)s2)on1 | 13.3 µM (active) | – |
